Most compounds without a hit are left out; they make up all but 4% or so of the library.
HIF-2a inh – HIF-2a reporter inhibitors, primary screen, luminescence, 786-0 RCC cells; inhibition, % at 18.8 µM; 360,000 tested, 0.72% active; 786-0 RCC cells HIF-2a reporter, luciferase luminescence, overnight; AID 624352, 2012;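 active = inhibition of the luminescence signal of 40% or more relative to plate controls, in a single-dose primary screen at 18.75 µM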
CF NFkB inh – inhibitors of PAF-induced NF-kB signaling, primary screen, cell-based, GFP fluorescence, uHTS | KKLEB NF-kB-GFP reporter, GFP fluorescence overnight | inhibition, % at 5 µM | 360,000 tested, 0.86% active | AID 588850, 2011;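 active = at least 50% inhibition at 5 µM, scaled per plate between neutral and stimulator controls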;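 note: PAF is a Pseudomonas aeruginosa culture filtrate used as stimulus; plate controls were PAF-stimulated DMSO wells for no effect and unstimulated DMSO wells for full effect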
TROY NFkB inh – inhibitors of TROY-driven NF-kB signaling, primary screen, Q293 LMP1-TROYcd cells, NF-kB luciferase, uHTS; inhibition, % at 10 µM; AID 1347056, 2019; 360,000 tested, 0.98% active; Q293 LMP1-TROYcd NF-kB luciferase reporter, 4 h;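 active = compounds whose plate-normalised and pattern-corrected inhibition of the luciferase reporter signal at the single screening dose is 50% or more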
Peg3 promoter – Peg3 promoter-driven luciferase inhibitors, primary screen, cell-based, HeLa, luciferase luminescence; inhibition, % at 20 µM; HeLa PEG-Prom luciferase reporter, overnight; 360,000 tested, 1.7% active;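 active = inhibition of at least 50% at 20 µM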
KKLEB cytotox – cytotoxicity in KKLEB CF airway cells, primary screen, cytotoxicity control for CF NF-kB inhibitor project, cell-based, uHTS, fluorescence assay plates. KKLEB CF airway cells viability, ATPlite luminescence, overnight; active compounds read low; cells stimulated with P. aeruginosa culture filtrate. activity change (cytotoxicity), % at 5 µM. 360,000 tested, 0.36% active;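 active = corrected activity change at or below -50% at 5 µM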
TWEAK Fn14 block – inhibitors of TWEAK-Fn14 signaling, primary screen, luciferase reporter cells, uHTS; inhibition, % at 10 µM; AID 1159606, 2016; 360,000 tested, 2% active; TWEAK-stimulated Fn14 reporter cells, luciferase luminescence, 8 h; in the data active = inhibition above about 50%
* = called active by the depositor; i = inactive; . = no result given; ! = a repeat was not active.

SMILES	HIF-2a inh	CF NFkB inh	TROY NFkB inh	Peg3 promoter	KKLEB cytotox	TWEAK Fn14 block
COCC(=O)OC1CCn2c1nc1c2C(=O)C(C)=C(NC(C)=O)C1=O (stereo not given)	24	91*	54*	85*	-68*	101*
S=C(NCc1ccccn1)Nc1ccc(Cl)cc1	-156	4	.	-233	7	72*
CCOC(=O)c1ccc(NC(=S)P(=O)(c2ccccc2)c2ccccc2)cc1	-4	-8	-13	1	-5	71*
CC(C)CN(C(=O)CN(C)C(=O)c1ccco1)c1c(N)n(CC(C)C)c(=O)[nH]c1=O	15	8	-8	2	-2	-6
CC(C)c1nnc(NC(=O)CCS(=O)(=O)Cc2ccccc2)s1	10	-8	-8	-3	0	11
CCN1CCN(Cc2ccc(NC(=O)c3cc(NC(=O)c4cc(C)on4)cc(OC)c3)cc2C(F)(F)F)CC1	-28	16	2	57*!	5	0
CCc1nnc(SCC(=O)Nc2ccc(F)cc2)o1	-1	-32	5	-7	11	10
CCCn1c2c(c(=N)c3c1CCC3)CCC2	12	-13	-8	10	14	-24
Cc1ccccc1-c1csc(C(O)c2ccc(F)c(F)c2)n1 (stereo not given)	-47	18	-21	-11	-8	-8
CCCNC(=O)C1(C)CCN(C(=O)c2ccc3snnc3c2)C1 (stereo not given)	2	-27	4	-6	16	-7
CC1(C(=O)OCC(=O)Nc2nc(-c3ccc(F)c(F)c3)cs2)CC1(Cl)Cl (stereo not given)	-88	-20	82*	-45	-5	72*
CC(C)C[C@H](CO)N(Cc1ccccc1)S(=O)(=O)N(Cc1ccccc1)[C@@H](CO)CC(C)C	-11	38	43	53*	-22	26
CCc1nc2sc3c(c2c(=O)n1N)CC(C)(C)OC3	7	14	3	0	0	-12
O=S(=O)(Nc1cc(Sc2ncn[nH]2)c(O)c2ccccc12)c1ccccc1	3	79*	62*	-5	7	95*
Cc1ccc(-c2nc(N/N=C/c3cccc([N+](=O)[O-])c3)c3ccccc3n2)cc1	-110	-24	-40	-86	-34	-1
COc1cccc(/C=N/NC(=O)c2cc3cc([N+](=O)[O-])ccc3s2)c1O	14	-29	17	84*	-12	-6
Cc1c(CCC(=O)N[C@@H](C)C(=O)O)c(=O)oc2cc3occ(-c4ccccc4)c3cc12	26	-2	10	6	-2	-2
COc1ccc(C(=O)N/N=C/c2ccc(OC)c(CN3CCCc4ccccc43)c2)cc1	-25	4	-13	8	19	58*
CC(C)Oc1ccc(C(=O)Nc2c3c(nn2-c2ccccc2)CS(=O)(=O)C3)cc1	1	1	-12	-5	3	-6
COC(=O)c1c(NC(=O)c2ccc(C(=O)c3ccccc3)cc2)sc2c1CC(C)(C)NC2(C)C	7	13	0	94*	-21	-38
CCCc1cc(=O)[nH]c(SCC(=O)Nc2ccc(Br)cc2)n1	16	-8	12	7	-5	10
CCOC(=O)c1ccc(NS(C)(=O)=O)cc1	9	3	.	11	0	82*
Cc1cc(C)c2nc(N3CCC(C(=O)NCCCN4CC(C)CC(C)C4)CC3)sc2c1 (stereo not given)	-57	17	-50	104*	-9	-33
CC(=O)c1ccc(OC(=O)c2nc(-c3ccccc3)oc2C)cc1	11	-4	-21	4	5	7
O=C(NCc1ccccc1Cl)c1csc([C@@H]2C[C@H](O)[C@@H](CO)O2)n1	7	16	12	1	8	1
SMILES	HIF-2a inh	CF NFkB inh	TROY NFkB inh	Peg3 promoter	KKLEB cytotox	TWEAK Fn14 block
CC(=O)c1ccc(NC(=S)NCc2ccc(Cl)cc2Cl)cc1	5	-11	57*	14	10	3
O=C(COc1ccc2ccc(=O)oc2c1)Nc1cccc(S(=O)(=O)N2CCCCC2)c1	-11	19	41	5	-16	53*
COc1ccc(OC)c2c1C(=O)C(Cl)=C(Cl)C2=O	94*	90*	53*	107*	-54*	94*
COCCn1c(C)cc(C(=O)COC(=O)c2ccc[nH]c2=O)c1C	31	11	59*	52*	2	71*
Cc1cc(=O)oc2cc(NC(=O)Cc3ccccc3[N+](=O)[O-])ccc12	-33	-38	-18	-10	15	-17
CCn1c(CNc2nc3ccccc3n2C(C)C)nc2ccccc21	15	5	7	9	-9	99*
Cc1ccc(Nc2nc(C)cc(C)c2C#N)c(C)c1	12	1	2	20	10	26
Cc1cccc(NC(=O)Nc2cccc(C#N)c2)n1	-307	16	-66	-82	6	1
CCOC(=O)c1sc(N(Cc2ccccc2)C(=O)CCl)nc1C	-46	65*	0	63*	-40	-36
O=c1[nH]c(C2CCN(S(=O)(=O)c3ccccc3F)CC2)nc2c1nnn2Cc1ccc2c(c1)OCCO2	23	3	-19	60*	9	-14
CCn1c(SCC(=O)N2CCCc3ccccc32)nc2c1c(=O)n(C)c(=O)n2C	13	8	12	31	1	8
CC1OC(Nc2cccc3ccccc23)C(O)C(O)C1O (stereo not given)	7	30	28	-16	-27	92*
CN1CCN(C(=O)c2cc(Cl)ccc2NC(=O)c2ccc(Cl)cc2Cl)CC1	4	15	6	9	-4	3
Cc1nc(SCC(=O)Nc2nccs2)c(C#N)c(C)c1C	16	-12	73*	5	-32	76*
COc1ccc(NC(=O)CN(C)C(=O)CCc2ccccc2)cc1	-2	2	-8	1	-1	15
O=C(NCC(=O)N1CCN(S(=O)(=O)c2ccccc2C(F)(F)F)CC1)c1sc2ccccc2c1Cl	5	48	18	11	-55*	-40
O=C(NCCC1=CCCCC1)C1CCN(C(=O)Nc2ccccc2)CC1	7	-4	-3	1	4	110*
Cc1ccc(/C=N/NC(=O)CSc2nc3ccccc3[nH]2)o1	-35	-4	-9	-14	3	11
